Experimental findings from PubChem BioAssay (NCI) are described below.

What all share (test): NCI-60 one-dose screen, 48 h (100 = growth as untreated, 0 = no growth, -100 = all killed)
One test deals with SR leukemia. As to conditions: 10 µM.
The subject of a further test is RPMI-8226 leukemia. As to conditions: 10 µM.
The next test deals with OVCAR-8 ovarian. The note with it: 10 µM.
A further test deals with OVCAR-5 ovarian. The note with it: 10 µM.
For another test, the system named is OVCAR-4 ovarian. As to conditions: 10 µM.
The test system of the next test is SK-OV-3 ovarian. As to conditions: 10 µM.
A further test deals with IGROV1 ovarian. The note with it: 10 µM.
A further test concerns OVCAR-3 ovarian. The note with it: 10 µM.
Another test relates to HS 578T breast. As to conditions: 10 µM.
In a further test the test system is NCI/ADR-RES ovarian. The note with it: 10 µM.
A further test concerns T-47D breast. As to conditions: 10 µM.
The subject of a further test is MDA-MB-435 melanoma. The note with it: 10 µM.
In a further test the test system is SW-620 colon. The note with it: 10 µM.
The next test has as its system MCF7 breast. The note with it: 10 µM unless noted.
A further test deals with HCT-116 colon. As to conditions: 10 µM.
The next test has as its system HCC-2998 colon. The note with it: 10 µM.
In the next test the test system is KM12 colon. As to conditions: 10 µM.
Another test deals with BT-549 breast. As to conditions: 10 µM.

This is part of a sample that, as a whole, favours compounds with a hit. Of some 83,000 tested, about 20% had one in any assay.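 Plates (96-well) were seeded with cells, treated with compound at one concentration, and incubated for 48 hours before percent growth was determined.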 Values without a mark were called inactive. Active and inactive are the calls of the source. How the source made its calls: active means growth percent below 10; inactive means the rest.

Turning to `COS(=O)(=O)c1ccc(Br)cc1`, the growth in the test with SR leukemia was 135%; with RPMI-8226 leukemia it was 111%; in the test on OVCAR-8 ovarian it was 98.6%; in the test on OVCAR-5 ovarian, 93.4%; with OVCAR-4 ovarian, 107%; with SK-OV-3 ovarian it was 104%. The growth in the test on IGROV1 ovarian was 118%; with OVCAR-3 ovarian, 101%; with HS 578T breast, 114%; in the test with NCI/ADR-RES ovarian it was 93.7%; in the test with T-47D breast, 93.9%; in the test with MDA-MB-435 melanoma, 110%. The growth with SW-620 colon is 97.5%; with MCF7 breast, 97.3%; in the test with HCT-116 colon it was 93.9%; in the test on HCC-2998 colon, 99.8%; in the test on KM12 colon it was 91.7%.

In the case of `CN(C)CCC(=O)c1ccc(O)cc1`, the growth was 105% in the test on SR leukemia; 89.6% with RPMI-8226 leukemia; 102% in the test on OVCAR-8 ovarian; 115% in the test with OVCAR-5 ovarian; 108% in the test with OVCAR-4 ovarian; 110% in the test with SK-OV-3 ovarian. Moreover, the growth in the test on IGROV1 ovarian is 113%; in the test with OVCAR-3 ovarian, 97.4%; with HS 578T breast, 112%; with NCI/ADR-RES ovarian it was 106%; in the test on T-47D breast it was 96.4%; in the test on MDA-MB-435 melanoma, 110%. The growth in the test with SW-620 colon was 107%; in the test on MCF7 breast, 97.7%; with HCT-116 colon, 106%; in the test with HCC-2998 colon, 104%; in the test on KM12 colon it was 99.9%.

Consider `Cc1cc(OCCO)cc(C)c1Cl`, for which the growth was 124% in the test with SR leukemia; 102% with RPMI-8226 leukemia; 106% in the test on OVCAR-8 ovarian; 115% in the test with OVCAR-5 ovarian; 122% in the test on OVCAR-4 ovarian; 117% in the test with SK-OV-3 ovarian. Moreover, the growth was 113% in the test on IGROV1 ovarian; 118% in the test on OVCAR-3 ovarian; 104% with HS 578T breast; 108% in the test with NCI/ADR-RES ovarian; 111% in the test on T-47D breast; 116% in the test on BT-549 breast. For the same compound, the growth is 107% in the test with SW-620 colon; 110% in the test on MCF7 breast; 101% in the test on HCT-116 colon; 102% with HCC-2998 colon; 107% in the test on KM12 colon.

As for `CCCCNC1(C#N)CCN(Cc2ccccc2)CC1`, the growth in the test with SR leukemia was 115%; in the test with RPMI-8226 leukemia it was 99.2%; in the test on OVCAR-8 ovarian, 96.4%; with OVCAR-5 ovarian, 88.9%; in the test on OVCAR-4 ovarian, 103%; with SK-OV-3 ovarian, 97.1%. Moreover, the growth in the test on IGROV1 ovarian was 91.9%; in the test on OVCAR-3 ovarian, 132%; with HS 578T breast it was 101%; with NCI/ADR-RES ovarian it was 88.3%; with T-47D breast, 17.8%; with BT-549 breast it was 107%. In addition, the growth in the test on SW-620 colon is 102%; with MCF7 breast, 102%; in the test on HCT-116 colon it was 98%; with HCC-2998 colon it was 86.9%; in the test with KM12 colon, 144%.

In the case of `NC(=S)NN=C1CCCC1`, the growth in the test on SR leukemia is 88%; in the test with RPMI-8226 leukemia, 72.6%; in the test with OVCAR-8 ovarian, 68.8%; in the test with OVCAR-5 ovarian, 115%; in the test on OVCAR-4 ovarian, 74.4%; with SK-OV-3 ovarian it was 110%. Further, the growth is 93.4% in the test on IGROV1 ovarian; 47.6% in the test on OVCAR-3 ovarian; 95.5% in the test with HS 578T breast; 42.9% in the test with NCI/ADR-RES ovarian; 40.8% with T-47D breast; 107% with BT-549 breast. The growth in the test on SW-620 colon is 72.8%; in the test with MCF7 breast it was 21.7%; in the test on HCT-116 colon, 8.81% (active); in the test with HCC-2998 colon, 97.7%; in the test on KM12 colon it was 101%.

For the compound `CCOC(=O)C1=C(C)NC(=O)NC1c1cccs1` (stereo unspecified), the growth in the test with SR leukemia was 76.5%; with RPMI-8226 leukemia, 99.8%; in the test with OVCAR-8 ovarian it was 94.1%; in the test on OVCAR-5 ovarian, 122%; in the test with OVCAR-4 ovarian, 117%; in the test on SK-OV-3 ovarian, 105%. In addition, the growth was 113% in the test with IGROV1 ovarian; 118% with OVCAR-3 ovarian; 99% with HS 578T breast; 111% in the test on NCI/ADR-RES ovarian; 102% in the test on T-47D breast; 123% in the test on BT-549 breast. Moreover, the growth with MDA-MB-435 melanoma was 125%; with SW-620 colon, 105%; in the test on MCF7 breast, 101%; in the test on HCT-116 colon, 116%; in the test on KM12 colon, 109%.

For the compound `C=CC[N+](C)(C)C`, the growth was 90.8% in the test with SR leukemia; 101% in the test on RPMI-8226 leukemia; 106% with OVCAR-8 ovarian; 102% with OVCAR-5 ovarian; 109% in the test on OVCAR-4 ovarian; 108% in the test on SK-OV-3 ovarian. In addition, the growth is 99.7% with IGROV1 ovarian; 118% in the test with OVCAR-3 ovarian; 105% in the test on NCI/ADR-RES ovarian; 103% in the test with T-47D breast; 114% with BT-549 breast; 102% in the test on MDA-MB-435 melanoma. In addition, the growth in the test with SW-620 colon is 107%; in the test on MCF7 breast, 101%; in the test on HCT-116 colon, 104%; in the test on HCC-2998 colon, 103%; with KM12 colon, 114%.

Consider `O=C(N/N=C/c1ccccc1O)Nc1nn[nH]n1`, for which the growth was 102% with SR leukemia; 95.6% in the test on RPMI-8226 leukemia; 101% in the test with OVCAR-8 ovarian; 92.3% in the test with OVCAR-5 ovarian; 102% in the test on OVCAR-4 ovarian; 113% in the test with SK-OV-3 ovarian. In addition, the growth in the test on IGROV1 ovarian was 111%; in the test on OVCAR-3 ovarian, 116%; in the test on HS 578T breast, 99%; in the test with NCI/ADR-RES ovarian, 109%; in the test on T-47D breast it was 105%; with MDA-MB-435 melanoma, 98.3%. Besides, the growth with SW-620 colon was 101%; in the test with MCF7 breast, 88.6%; in the test with HCT-116 colon, 89%; in the test on KM12 colon, 114%.

Turning to `O=C1C=CC(=O)N1c1ccc(I)cc1Cl`, the growth in the test with SR leukemia was 110%; in the test on RPMI-8226 leukemia it was 92.5%; in the test on OVCAR-8 ovarian, 73.7%; in the test with OVCAR-5 ovarian, 102%; with OVCAR-4 ovarian, 99.4%; in the test on SK-OV-3 ovarian it was 109%. Besides, the growth in the test on IGROV1 ovarian was 113%; in the test with OVCAR-3 ovarian, 118%; in the test with HS 578T breast it was 109%; in the test with NCI/ADR-RES ovarian, 97.9%; with T-47D breast, 84.1%; in the test on SW-620 colon it was 107%. The growth is 98.1% with MCF7 breast, 96.9% in the test on HCT-116 colon, 95.7% with HCC-2998 colon and 115% in the test on KM12 colon.

Regarding `O=C(O)c1cccc([N+](=O)[O-])c1O`, the growth with SR leukemia was 94.4%; in the test on RPMI-8226 leukemia, 107%; in the test on OVCAR-8 ovarian, 113%; in the test with OVCAR-5 ovarian, 112%; in the test with OVCAR-4 ovarian, 111%; in the test with SK-OV-3 ovarian, 98.4%. Further, the growth with IGROV1 ovarian was 94.4%; in the test with OVCAR-3 ovarian it was 116%; with NCI/ADR-RES ovarian, 102%; with T-47D breast, 101%; with BT-549 breast it was 93.6%; in the test on SW-620 colon, 105%. Further, the growth in the test on MCF7 breast is 119%; in the test with HCT-116 colon, 98.9%; in the test on KM12 colon it was 110%.
